Results on six compounds are retold here after PubChem BioAssay (NCATS).

Test [1] deals with Lysosomal acid glucosylceramidase (Homo sapiens) (UniProt P04062). The test can be described thus: Glucocerebrosidase-p2 (AID 348; in the data active = potency below about 10 µM; note: potency is the fitted concentration of half-maximal effect). As to conditions: purified GBA, blue fluorogenic substrate, 40 min. In short, it runs like this: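 Normal human glucocerebrosidase (0.2 nM) with blue fluorogenic substrate (80 uM final) in citrate/phosphate pH 5.9 with 10mM sodium taurocholate, 0.01% tween-20; 40 min RT, NaOH/glycine stop; fluorescence Ex 365/Em 440; AC50 from a titration from 0.6 nM upwards.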
Sequence of Lysosomal acid glucosylceramidase (Homo sapiens) (P04062 whole entry, looked up): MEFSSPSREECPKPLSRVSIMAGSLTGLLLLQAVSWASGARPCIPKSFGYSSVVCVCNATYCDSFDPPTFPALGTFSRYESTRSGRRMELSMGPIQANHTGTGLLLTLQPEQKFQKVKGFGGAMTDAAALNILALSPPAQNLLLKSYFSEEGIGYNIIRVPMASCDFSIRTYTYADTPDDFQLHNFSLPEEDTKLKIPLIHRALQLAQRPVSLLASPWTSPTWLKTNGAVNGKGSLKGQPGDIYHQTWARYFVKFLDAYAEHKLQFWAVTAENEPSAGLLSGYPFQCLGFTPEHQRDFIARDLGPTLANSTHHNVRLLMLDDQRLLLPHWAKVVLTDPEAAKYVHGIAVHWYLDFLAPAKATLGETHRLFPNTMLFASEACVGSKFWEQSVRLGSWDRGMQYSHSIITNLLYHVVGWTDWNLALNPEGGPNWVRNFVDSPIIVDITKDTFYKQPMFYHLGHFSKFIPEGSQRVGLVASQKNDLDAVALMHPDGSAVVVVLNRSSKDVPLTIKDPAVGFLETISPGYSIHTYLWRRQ

Test [2] in a line: AP1 Signaling Pathway (AID 357).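 Note: ME-180 reporter cells stimulated with EGF at its EC50 level; % is set by controls: 0 for no effect and ±100 for the full control effect.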 The conditions noted are these: ME-180 AP-1-bla reporter, EGF-induced, beta-lactamase ratio, 5 h; at 7.69 µM (top of the series) unless noted. The essentials:
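Titration-series screen for positive or negative modulators of EC50 EGF-induced signaling in ME-180 cells carrying an AP-1-driven beta-lactamase reporter. After 5 hours at 37 degrees Celsius, CCF4 460nm/530nm emission ratio gave %Activity; AC50 values derived.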

Test [3] addresses Cytochrome P450 1A2 (Homo sapiens) (UniProt P05177). Put plainly: p450-cyp1a2 (AID 410; calls by dose curve; note: potency is the fitted concentration of half-maximal effect). The conditions noted are these: recombinant CYP1A2, luciferin-ME demethylation, luminescence; series mostly up to 57 µM. The essentials: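 Read-out is luminescence from luciferin produced by CYP1A2 demethylation of Luciferin-ME (100uM, at Km). Detection reagent stopped the 60 min NADPH-dependent reaction; signals were normalized to 57 uM furafylline.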

Test [4] in a line: NFAT Signaling Pathway (AID 444).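 Note: carbachol stimulus at about its EC50 of 1 µM final; % is set by controls: 0 for no effect and ±100 for the full control effect.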 As to conditions: Jurkat NFAT-bla M1, carbachol, beta-lactamase ratio, 5 h; at 7.69 µM (top of the series) unless noted. In short, it runs like this:
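Jurkat cells with NFAT-driven β-lactamase reporter and co-expressed M1 receptor, stimulated with carbachol (final 1 uM, ~EC50), compound titration, 5 h at 37 °C. CCF4 loaded 1 h at RT; 460/530 nm ratio gave %activity and AC50.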

A short description of test [5]: Stat Signaling Pathway (AID 446).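 Note: ME-180 cervical cancer cells given 40 pM IL-6 alongside compound; SIE-controlled beta-lactamase reporter measured as 460/530 nm FRET emission ratio; % is set by controls: 0 for no effect and ±100 for the full control effect.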 As to conditions: ME-180 SIE beta-lactamase reporter, IL-6 stimulated, 5 h; at 7.69 µM (top of the series) unless noted. The essentials:
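Normalization used AC90 stimulation (300 pM IL-6) and AC90 inhibition (125 nM pan-JAK inhibitor at 40 pM IL-6). The underlying signal is SIE-driven beta-lactamase in ME-180 cells after 5 h IL-6 exposure with compound.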

For test [6], the target named is Glucocorticoid receptor (Homo sapiens) (UniProt P04150). The test can be described thus: GR-EFC Redistribution (AID 451; calls by dose curve; note: potency is the fitted concentration of half-maximal effect). The conditions noted are these: CHO-K1 GR-EFC translocation, beta-gal luminescence, 2 h. In short, it runs like this: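 CHO-K1 cells expressing nuclear EA and GR-ED fragments of b-gal; compounds titrated up to 46 uM final, 2 h at 37 C. GR nuclear translocation read as complemented b-gal luminescence after 1 h RT detection.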
Sequence of Glucocorticoid receptor (Homo sapiens) (P04150 whole entry, looked up, the tested form may be a part): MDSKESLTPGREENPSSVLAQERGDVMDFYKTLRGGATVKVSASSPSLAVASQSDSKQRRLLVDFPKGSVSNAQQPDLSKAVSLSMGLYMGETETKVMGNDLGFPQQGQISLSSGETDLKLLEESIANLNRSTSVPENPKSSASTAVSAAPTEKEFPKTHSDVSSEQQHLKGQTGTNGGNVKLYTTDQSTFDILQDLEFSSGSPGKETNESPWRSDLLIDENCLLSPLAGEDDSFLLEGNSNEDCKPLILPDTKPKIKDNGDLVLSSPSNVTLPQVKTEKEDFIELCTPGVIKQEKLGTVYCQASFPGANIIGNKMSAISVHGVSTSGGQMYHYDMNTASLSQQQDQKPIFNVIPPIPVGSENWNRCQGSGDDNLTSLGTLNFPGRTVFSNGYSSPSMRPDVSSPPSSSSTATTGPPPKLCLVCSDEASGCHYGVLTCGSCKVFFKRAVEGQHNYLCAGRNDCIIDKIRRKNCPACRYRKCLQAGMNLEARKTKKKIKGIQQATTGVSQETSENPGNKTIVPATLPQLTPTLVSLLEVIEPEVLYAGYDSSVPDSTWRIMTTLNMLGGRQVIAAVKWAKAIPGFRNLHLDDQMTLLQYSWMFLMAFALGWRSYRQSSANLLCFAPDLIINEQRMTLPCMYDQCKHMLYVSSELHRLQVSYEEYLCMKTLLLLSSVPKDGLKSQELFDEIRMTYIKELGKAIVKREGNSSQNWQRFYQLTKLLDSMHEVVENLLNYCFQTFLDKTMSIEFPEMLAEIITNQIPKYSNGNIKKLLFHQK

The target in test [7] is Mitogen-activated protein kinase 10 (Mus musculus) (UniProt Q61831). The test can be described thus: JNK3 AlphaScreen Assay (AID 530).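 Note: kinase came from lysate of stimulated human HepG2 cells; signal reports phosphorylation of biotinylated GST-cJun 1-79 at Ser73 with 10 µM ATP; % is set by controls: 0 for no effect and ±100 for the full control effect.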 The conditions noted are these: JNK3 lysate, c-Jun phosphorylation; series mostly up to 57.1 µM. In short, it runs like this:
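HepG2 lysate (IL-1b/TNFa pre-activated) + biotin-GST-cJun 1-79 + anti-pSer73 cJun; cpd titration, 15 min RT; ATP 10 uM start; Tris pH 7.6, MgCl2, DTT, vanadate; beads in EDTA buffer; AlphaScreen.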
Background: Bead proximity is the source of the signal in Alpha formats.

The target in test [8] is Cytochrome P450 2C9 (Homo sapiens) (UniProt P11712). The test can be described thus: qHTS Assay for Inhibitors and Substrates of Cytochrome P450 2C9 (AID 883; active = well fitted curve in the direction sought with a large enough effect; an effect the other way counts as inactive or inconclusive; note: nearly all actives have a fitted effect of over 60% in size; note: potency is the fitted concentration of half-maximal effect). The conditions noted are these: recombinant CYP2C9, luciferin-H luminescence, 60 min; series mostly up to 57.1 µM. In short, it runs like this: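 Human CYP2C9 (10nM) with Luciferin-H at 100uM (its KM) in 25mM KPO4; compound preincubated 10 min at 37C, then NADPH regeneration for 60 min at 37C. Luciferin read by luminescence after detection reagent; normalized to 57uM sulphaphenazole as full inhibition.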
Sequence of Cytochrome P450 2C9 (Homo sapiens) (P11712 whole entry, looked up): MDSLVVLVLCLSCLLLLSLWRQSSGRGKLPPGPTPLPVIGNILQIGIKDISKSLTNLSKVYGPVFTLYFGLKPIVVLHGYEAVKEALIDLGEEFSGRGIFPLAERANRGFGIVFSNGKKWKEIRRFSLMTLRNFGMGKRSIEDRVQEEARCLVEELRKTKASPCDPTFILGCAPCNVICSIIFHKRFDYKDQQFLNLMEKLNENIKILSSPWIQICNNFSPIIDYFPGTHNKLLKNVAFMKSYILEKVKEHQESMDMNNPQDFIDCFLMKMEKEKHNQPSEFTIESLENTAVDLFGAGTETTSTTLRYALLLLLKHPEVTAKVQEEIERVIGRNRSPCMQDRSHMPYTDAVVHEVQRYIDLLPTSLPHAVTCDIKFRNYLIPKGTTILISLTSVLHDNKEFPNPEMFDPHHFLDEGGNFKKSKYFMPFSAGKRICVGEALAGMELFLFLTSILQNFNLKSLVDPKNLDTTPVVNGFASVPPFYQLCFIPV
On the technique in general: Quantitative high-throughput screening tests each substance at several concentrations.

In test [9] the target is Cytochrome P450 3A4 (Homo sapiens) (UniProt P08684). The test can be described thus: qHTS Assay for Activators of Cytochrome P450 3A4 (AID 885; active = well fitted curve in the direction sought with a large enough effect; an effect the other way counts as inactive or inconclusive; note: nearly all actives have a fitted effect of over 65% in size). As to conditions: recombinant CYP3A4, Luciferin-PPXE luminescence, 60 min; series mostly up to 57.1 µM. The essentials:
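Human CYP3A4 dealkylates Luciferin-PPXE to luciferin, which luciferase detection converts to light. Substrate was at its KM (25uM), buffer 200mM KPO4, reaction 60 min at RT.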

Test [10] is described as follows: qHTS Assay for Lipid Storage Modulators (AID 1519; calls by dose curve). The conditions noted are these: Drosophila S3 cells, BODIPY lipid droplet/cell ratio, laser cytometry, cells loaded with oleic acid; for activity change, negative = inhibition: at 57.5 µM (top of the series). The essentials:
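Cells seeded at 5,000 per well were treated with compounds over a concentration series and loaded with oleic acid (400 uM, as added). Lipid droplet fluorescence (488 nm excitation, 500-530 nm channel) was read by laser-scanning cytometry and normalized to 20 uM Triacsin C.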

Test [11] is described as follows: Primary qHTS for small molecule stabilizers of the endoplasmic reticulum resident proteome: Secreted ER Calcium Modulated Protein (SERCaMP) assay (AID 1508630; active = well fitted curve in the direction sought with a large enough effect; an effect the other way counts as inactive or inconclusive; note: % is set by controls: 0 for no effect and ±100 for the full control effect). The conditions noted are these: SH-SY5Y GLuc-SERCaMP (Gaussia luciferase released on ER calcium loss) secretion, thapsigargin, luminescence; series mostly up to 38.4 µM. In short, it runs like this: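 The SH-SY5Y reporter protocol was run at 3 concentrations up to 38.3 uM (primary) or 11 concentrations (follow-up): 16 h compound, 100 nM thapsigargin for 4 h, then extracellular luciferase luminescence.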

The target of test [12] is Cytochrome P450 2D6 (Homo sapiens) (UniProt P10635). Put plainly: qHTS Assay for Inhibitors and Substrates of Cytochrome P450 2D6 (AID 891; active = well fitted curve in the direction sought with a large enough effect; an effect the other way counts as inactive or inconclusive;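 note: luciferin methyl ether substrate demethylated by CYP2D6 with NADPH regeneration; % is set by controls: 0 for no effect and ±100 for the full control effect; nearly all actives have a fitted effect of over 60% in size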). The conditions noted are these: recombinant CYP2D6, luciferin-ME EGE luminescence; series mostly up to 57.1 µM. In short, it runs like this: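 Luminescent read-out of luciferin formed by 5 nM human CYP2D6 demethylating 30 uM Luciferin-ME EGE (Km level) over 60 min at room temperature after NADPH regeneration addition. Data normalized to full inhibition by 1.43 uM quinidine.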
Sequence of Cytochrome P450 2D6 (Homo sapiens) (P10635 whole entry, looked up): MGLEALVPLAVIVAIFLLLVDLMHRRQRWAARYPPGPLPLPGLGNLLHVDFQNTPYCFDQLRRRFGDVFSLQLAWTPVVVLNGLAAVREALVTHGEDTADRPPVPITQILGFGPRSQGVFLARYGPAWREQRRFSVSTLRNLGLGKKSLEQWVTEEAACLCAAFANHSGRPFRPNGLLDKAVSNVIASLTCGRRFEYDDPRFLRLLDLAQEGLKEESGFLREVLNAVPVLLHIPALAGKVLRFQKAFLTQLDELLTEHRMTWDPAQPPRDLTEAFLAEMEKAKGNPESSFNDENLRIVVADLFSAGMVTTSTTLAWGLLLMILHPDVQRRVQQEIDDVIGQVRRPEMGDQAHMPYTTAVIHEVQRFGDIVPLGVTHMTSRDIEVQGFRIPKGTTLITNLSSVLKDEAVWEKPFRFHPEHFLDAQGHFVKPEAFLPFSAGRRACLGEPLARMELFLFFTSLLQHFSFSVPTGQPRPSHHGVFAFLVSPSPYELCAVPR

Test [13] has as its target Cytochrome P450 2C19 (Homo sapiens) (UniProt P33261). The test can be described thus: qHTS Assay for Inhibitors and Substrates of Cytochrome P450 2C19 (AID 899; active = well fitted curve in the direction sought with a large enough effect; an effect the other way counts as inactive or inconclusive; note: % is set by controls: 0 for no effect and ±100 for the full control effect; nearly all actives have a fitted effect of over 60% in size). The conditions noted are these: recombinant CYP2C19, luciferin-H EGE luminescence; series mostly up to 57.1 µM. The essentials:
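5 nM human CYP2C19 with 10uM Luciferin-H EGE (at KM) in 50mM KPO4, compound preincubated 10 min at 37C, then NADPH regeneration for 60 min at 37C. Luciferin read by luminescence after detection reagent; normalized to 57uM ketoconazole as full inhibition.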

Test [14] deals with 3',5'-cyclic-AMP phosphodiesterase 4B (Homo sapiens) (UniProt Q07343). Put plainly: qHTS Assay for Inhibitors of PDE-IV (AID 607; active = well fitted activation curve with a large enough effect in the main read-out, with a control signal flat, not every such curve was filed as active; note: % of control where 0% means no effect). The conditions noted are these: HEK293 ACTOne CNG channel cells, membrane potential fluorescence; series mostly up to 22.9 µM. In short, it runs like this:
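HEK293 ACTOne cells with CNG channel (1000/well), endogenous PDE4; membrane potential dye, compounds up to 22.9 uM final. Fluorescence Ex 535/Em 590; RO 20-1724 (100 uM final) as reference.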

Test [15] deals with Cytochrome P450 3A4 (Homo sapiens) (UniProt P08684). Put plainly: qHTS Assay for Inhibitors and Substrates of Cytochrome P450 3A4 (AID 884; active = well fitted curve in the direction sought with a large enough effect; an effect the other way counts as inactive or inconclusive; note: % is set by controls: 0 for no effect and ±100 for the full control effect; nearly all actives have a fitted effect of over 50% in size). The conditions noted are these: recombinant CYP3A4, Luciferin-PPXE luminescence; series mostly up to 57.1 µM. The essentials:
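Luminescent readout of luciferin produced by CYP3A4 (20 nM) dealkylation of Luciferin-PPXE, 25 uM (its KM). NADPH-driven reaction ran 60 min at RT after 10 min compound preincubation; data scaled to 57 uM ketoconazole as 100% inhibition.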

In test [16] the target is Glucocorticoid receptor (Homo sapiens) (UniProt P04150). The test can be described thus: GR-GFP Redistribution (AID 450;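 active = compounds whose dose series gives a full or clear partial fitted curve of increased nuclear translocation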; note: potency is the fitted concentration of half-maximal effect). The conditions noted are these: U2OS GR-GFP nuclear translocation, laser cytometry, 2 h.
Test [17] is described as follows: qHTS Assay for Identification of Small Molecule Agonists for Hypoxia Response Element Signaling Pathway (AID 914; active = well fitted activation curve with a large enough effect in the signal ratio, with a control signal flat, not every such curve was filed as active; the % refers to the signal ratio; note: potency is the fitted concentration of half-maximal effect). The conditions noted are these: ME-180 (cervical carcinoma) HRE-bla reporter, beta-lactamase ratio, CoCl2, 17 h; activation: stronger effect = higher value. The essentials: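 Positive modulation of EC50 CoCl2-induced hypoxia response element signaling is measured in ME-180 cells with a beta-lactamase reporter. Compounds are titrated, incubation runs 17 hours, and %Activity derives from the blue/green ratio.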

[18] abbreviates: measured here: cell count channel max response.
[19] abbreviates: measured here: lipid channel max response.

Inconclusive results are not listed. Calls of active or inactive are those of the source. Unless noted, calls come from the whole dose curve; as a rule, active = well fitted curve in either direction with a large enough effect (not every such curve was filed as active); inconclusive = small, poorly fitted or top-dose-only effect, or another doubt; inactive = flat fitted curve, though single readings scatter.

Sequence of 3',5'-cyclic-AMP phosphodiesterase 4B (Homo sapiens) (Q07343 whole entry, looked up): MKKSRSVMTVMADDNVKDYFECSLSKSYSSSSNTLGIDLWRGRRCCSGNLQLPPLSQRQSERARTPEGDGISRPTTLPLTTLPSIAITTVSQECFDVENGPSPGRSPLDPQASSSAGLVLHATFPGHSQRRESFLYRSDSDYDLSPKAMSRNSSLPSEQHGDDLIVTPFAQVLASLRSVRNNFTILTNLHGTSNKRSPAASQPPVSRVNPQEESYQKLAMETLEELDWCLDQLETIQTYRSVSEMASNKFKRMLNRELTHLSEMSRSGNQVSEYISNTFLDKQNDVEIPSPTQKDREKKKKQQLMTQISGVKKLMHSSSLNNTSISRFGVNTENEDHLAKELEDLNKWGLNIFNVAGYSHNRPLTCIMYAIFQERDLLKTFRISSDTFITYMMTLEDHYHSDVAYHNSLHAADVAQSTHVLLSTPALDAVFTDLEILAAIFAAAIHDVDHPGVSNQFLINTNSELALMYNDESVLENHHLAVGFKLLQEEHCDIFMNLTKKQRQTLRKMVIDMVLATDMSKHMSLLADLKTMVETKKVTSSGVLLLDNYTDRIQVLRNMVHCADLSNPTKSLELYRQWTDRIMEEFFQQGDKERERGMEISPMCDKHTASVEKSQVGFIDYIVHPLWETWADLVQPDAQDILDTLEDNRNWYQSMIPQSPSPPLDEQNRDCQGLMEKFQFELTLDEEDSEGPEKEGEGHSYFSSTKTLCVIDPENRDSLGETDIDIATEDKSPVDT
Sequence of Cytochrome P450 3A4 (Homo sapiens) (P08684 whole entry, looked up): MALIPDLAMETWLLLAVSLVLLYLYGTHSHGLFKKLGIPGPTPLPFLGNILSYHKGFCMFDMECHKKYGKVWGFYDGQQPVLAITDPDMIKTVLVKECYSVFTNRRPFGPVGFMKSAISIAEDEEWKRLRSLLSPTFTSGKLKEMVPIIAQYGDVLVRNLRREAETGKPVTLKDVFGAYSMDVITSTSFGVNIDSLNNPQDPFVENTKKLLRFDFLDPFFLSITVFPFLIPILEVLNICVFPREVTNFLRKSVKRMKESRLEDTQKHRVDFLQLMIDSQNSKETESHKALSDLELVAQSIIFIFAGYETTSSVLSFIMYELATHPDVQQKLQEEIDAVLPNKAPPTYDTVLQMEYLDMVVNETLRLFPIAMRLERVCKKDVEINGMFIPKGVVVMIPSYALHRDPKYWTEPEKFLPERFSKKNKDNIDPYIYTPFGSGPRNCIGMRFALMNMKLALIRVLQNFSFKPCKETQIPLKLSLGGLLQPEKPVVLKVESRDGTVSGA
Sequence of Cytochrome P450 1A2 (Homo sapiens) (P05177 whole entry, looked up): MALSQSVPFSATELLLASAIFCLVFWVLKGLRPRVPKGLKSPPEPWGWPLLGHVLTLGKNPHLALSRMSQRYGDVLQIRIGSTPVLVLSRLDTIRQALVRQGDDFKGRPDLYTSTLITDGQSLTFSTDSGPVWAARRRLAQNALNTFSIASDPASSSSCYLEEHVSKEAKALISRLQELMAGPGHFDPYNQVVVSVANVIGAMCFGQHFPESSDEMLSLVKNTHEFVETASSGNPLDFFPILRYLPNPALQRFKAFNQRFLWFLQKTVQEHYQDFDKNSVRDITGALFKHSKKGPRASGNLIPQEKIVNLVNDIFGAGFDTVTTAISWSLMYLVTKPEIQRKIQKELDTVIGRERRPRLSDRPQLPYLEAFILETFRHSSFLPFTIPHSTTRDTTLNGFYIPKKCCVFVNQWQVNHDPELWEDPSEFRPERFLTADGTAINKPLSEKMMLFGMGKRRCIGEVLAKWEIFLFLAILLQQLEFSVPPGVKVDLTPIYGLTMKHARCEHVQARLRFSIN
Sequence of Cytochrome P450 2C19 (Homo sapiens) (P33261 whole entry, looked up): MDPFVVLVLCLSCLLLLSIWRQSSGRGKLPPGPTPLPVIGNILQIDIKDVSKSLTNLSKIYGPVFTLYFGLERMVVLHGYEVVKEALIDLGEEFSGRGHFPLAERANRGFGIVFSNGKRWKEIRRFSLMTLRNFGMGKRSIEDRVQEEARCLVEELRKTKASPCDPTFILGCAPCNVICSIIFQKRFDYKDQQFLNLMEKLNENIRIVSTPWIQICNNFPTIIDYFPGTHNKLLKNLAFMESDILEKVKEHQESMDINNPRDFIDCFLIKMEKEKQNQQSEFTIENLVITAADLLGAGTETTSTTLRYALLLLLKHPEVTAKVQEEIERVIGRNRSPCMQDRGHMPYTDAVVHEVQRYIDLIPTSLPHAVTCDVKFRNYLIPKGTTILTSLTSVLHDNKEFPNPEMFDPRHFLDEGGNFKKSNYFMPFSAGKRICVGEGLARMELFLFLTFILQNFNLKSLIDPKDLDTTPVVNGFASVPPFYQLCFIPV

As for `O=C(c1csnn1)N1CCC2(CCCN(c3ccccc3)C2)CC1`, the values for the Potency in [1], in test [6] and in test [8] were > 11.4 µM (inactive), > 46 µM (inactive) and 7.94 µM (active), respectively. Further, the activity change, negative = inhibition in test [2] is -2.99% (inactive); in test [4], 1.2% (inactive); in [10], -0.699% (inactive). Moreover, the Potency entry in [3], in test [9] and in test [11] was “inactive” each time. Also, the activity, negative = inhibition in test [5] was -8.69% (inactive). The compound was classed as inactive in test [7]. The max response in test [10] (setting [18]) is 7.99%; in test [10] (setting [19]) it was 11.5%.
As for `CC(C)NC(=O)N1CCCC2(CCN(C(=O)c3cccc(F)c3)CC2)C1`, the Potency was > 11.4 µM (inactive) in test [1] and > 46 µM (inactive) in test [6]. In addition, the activity change, negative = inhibition in test [2] is -13.6% (inactive); in [4], -16.5% (inactive); in test [10], 3.5% (inactive). In addition, the Potency result in [3], in [9], in [12], in test [13] and in [11] was “inactive” each time. In addition, the activity, negative = inhibition in test [5] was -2.81% (inactive). Also, in test [7], the call was inactive. The figures for the max response in [10] (setting [18]) and in test [10] (setting [19]) were 20.4% and 27.6%, respectively.
Consider `O=C(c1ccncc1)N1CCC2(CC1)CCN(c1cccc(-c3ccccc3)c1)CC2`, for which the Potency is > 11.4 µM (inactive) in [1], 20 µM (active) in test [3] and > 46 µM (inactive) in test [6]. Moreover, the activity change, negative = inhibition was -1.52% (inactive) in test [2], 4.67% (inactive) in [4] and 1.19% (inactive) in test [10]. In addition, the activity, negative = inhibition in test [5] was -12.5% (inactive). In addition, the Potency entry in [14] and in [11] was “inactive” throughout. In addition, the max response in test [10] (setting [18]) is 19.1%; in [10] (setting [19]), 21.6%.
`N#Cc1cccc(NC(=O)N2CCC3(CC2)CCN(C(=O)c2ccco2)CC3)c1`: the Potency in test [1] was > 11.4 µM (inactive); in test [6], > 46 µM (inactive). Further, the activity change, negative = inhibition in test [2] was -7.83% (inactive); in [4], -8.92% (inactive); in [10], 6.33% (inactive). In addition, the Potency entry in test [3], in test [14], in [15] and in test [11] was “inactive” throughout. Also, the activity, negative = inhibition in test [5] was 4.51% (inactive). The max response in test [10] (setting [18]) was determined as 10.3%; in test [10] (setting [19]) it was 18.9%.
For `COc1ccc(NC(=O)N2CCC3(CC2)CCN(C(=O)c2csnn2)CC3)cc1`, the Potency was > 11.4 µM (inactive) in test [1], 6.31 µM (active) in [3] and > 46 µM (inactive) in test [6]. In addition, the activity change, negative = inhibition in test [2] is -4.35% (inactive); in [4], 3.59% (inactive); in [10] it was 8.17% (inactive). Also, the activity, negative = inhibition in [5] was -12% (inactive). The compound was called inactive in test [7]. In addition, the Potency entry in test [9] and in test [11] was “inactive” throughout. Moreover, the max response is 17.2% in [10] (setting [18]) and 29.5% in test [10] (setting [19]).
As to `Cn1cc(-c2nc3cnc(Oc4cccc(Cl)c4)nc3n(CCC#N)c2=O)c2ccccc21`, the Potency in test [1] is > 11.4 µM (inactive); in [3], 2.51 µM (active); in test [16], > 9.22 µM (inactive); in test [6], > 46 µM (inactive); in [17] it was 1.58 µM (active). For the same compound, the values for the activity change, negative = inhibition in [2], in test [4] and in test [10] were 0.05% (inactive), 21.5% (inactive) and -7.95% (inactive), respectively. For the same compound, the Potency entry in test [14], in test [8], in test [9] and in [11] was “inactive” each time. In addition, the max response in [10] (setting [18]) is 6.76%; in test [10] (setting [19]), 0.937%.
